The values that follow come from PubChem BioAssay.

A short description of experiment [1]: antimalarial activity against Dd2 strain (AID 2302;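 active = growth inhibition above 50% at the single 2 µM test dose, taken to imply half-maximal potency below 2 µM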;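 also: 0% = DMSO untreated growth and 100% = chloroquine plus artemisinin killed control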). Particulars: P. falciparum Dd2 in RBCs, LDH growth readout, 72 h; at 2 µM; active compounds read high.
Experiment [2] is described as follows: HepG2 cytotoxicity, primary screen, cytotoxicity control for P. falciparum antimalarial project, cell-based, ATP luminescence (AID 2303;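 active = inhibition above 50%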;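 also: 0% = DMSO wells and 100% = digitonin-killed cells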). Conditions: HepG2 viability, 24-48 h, at 10 µM, active compounds read high.
The target of experiment [3] is L-lactate dehydrogenase (Plasmodium falciparum (isolate CDC / Honduras)) (UniProt Q27743). Briefly: PfLDH activity inhibition – cell lysate, 3D7 strain, counter-screen for P. falciparum growth inhibition project (AID 2304).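 Also: 0% = vehicle and 100% = reference inhibitor.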 Particulars: P. falciparum 3D7 crude extract, LDH APAD/NBT absorbance; at 2 µM; active compounds read high.
Experiment [4] is described as follows: inhibition of 3D7 malaria parasite growth – strain 3D7 (AID 2306).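 Also: 0% = DMSO wells and 100% = chloroquine plus artemisinin control wells.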 Particulars: P. falciparum 3D7 erythrocytic growth, LDH absorbance, 72 h; at 2 µM; active compounds read high.
The target in experiment [5] is Calcium-dependent protein kinase 1 (Plasmodium falciparum (isolate 3D7)) (UniProt P62344). Briefly: PfCDPK1 kinase inhibitors, biochemical, TCAMS library (AID 1159585; cut-off not given, nearly all actives have IC50 up to about 0.98 µM;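 also: inhibitors leave more ATP so luminescence rises with inhibition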). Particulars: recombinant PfCDPK1, Kinase-Glo ATP depletion luminescence. (In general: Kinase-Glo measures the ATP left after a reaction by luminescence.)
For experiment [6], the target named is Plasmodium falciparum protein kinase 6 (PK6, PF3D7_1337100) (UniProt Q8IDW1). Briefly: PfPK6 kinase inhibitors, biochemical, TCAMS library (AID 1159586). Particulars: recombinant PfPK6, Kinase-Glo ATP depletion luminescence.
For experiment [7], the target named is Protein kinase 7 (PK7), Plasmodium falciparum 3D7 (PF3D7_0213400) (UniProt Q7YTF7). Briefly: inhibition of Plasmodium PK7 catalytic activity – biochemical, TCAMS antimalarial set, Kinase-Glo luminescence (AID 1159587). Particulars: recombinant PfPK7, Kinase-Glo ATP depletion luminescence.
In experiment [8] the target is Calcium-dependent protein kinase 4 (Plasmodium falciparum (isolate 3D7)) (UniProt Q8IBS5). Briefly: PfCDPK4 kinase inhibitors, biochemical, TCAMS library (AID 1159588; cut-off not given, nearly all actives have IC50 up to about 0.91 µM). Conditions: recombinant PfCDPK4, Kinase-Glo ATP depletion luminescence.

Unmarked numbers belong to inactive results. For some of these results: Potency and affinity values are given separately. Calls of active or inactive are those of the source. Unless noted, no rule for the calls is given here.

Chain of L-lactate dehydrogenase (Plasmodium falciparum (isolate CDC / Honduras)) (Q27743 whole entry, looked up): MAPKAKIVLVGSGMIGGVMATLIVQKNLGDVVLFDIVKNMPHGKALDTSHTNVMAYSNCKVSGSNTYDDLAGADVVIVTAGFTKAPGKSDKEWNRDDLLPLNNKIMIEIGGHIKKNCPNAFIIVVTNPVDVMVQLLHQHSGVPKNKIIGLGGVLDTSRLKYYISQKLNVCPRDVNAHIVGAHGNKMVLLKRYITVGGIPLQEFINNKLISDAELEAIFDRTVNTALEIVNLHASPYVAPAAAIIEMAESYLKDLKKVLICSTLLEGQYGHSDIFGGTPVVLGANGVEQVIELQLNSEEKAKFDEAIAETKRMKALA
Chain of Plasmodium falciparum protein kinase 6 (PK6, PF3D7_1337100) (Q8IDW1 1-305): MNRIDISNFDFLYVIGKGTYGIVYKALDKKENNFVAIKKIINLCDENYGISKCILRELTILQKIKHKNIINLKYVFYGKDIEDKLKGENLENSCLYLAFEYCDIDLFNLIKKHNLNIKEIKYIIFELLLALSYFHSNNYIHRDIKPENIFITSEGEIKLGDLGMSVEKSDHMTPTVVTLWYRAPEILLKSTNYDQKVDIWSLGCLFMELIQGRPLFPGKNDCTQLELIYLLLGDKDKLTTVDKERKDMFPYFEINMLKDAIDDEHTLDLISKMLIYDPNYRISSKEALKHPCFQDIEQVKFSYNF
Chain of Protein kinase 7 (PK7), Plasmodium falciparum 3D7 (PF3D7_0213400) (Q7YTF7 1-343): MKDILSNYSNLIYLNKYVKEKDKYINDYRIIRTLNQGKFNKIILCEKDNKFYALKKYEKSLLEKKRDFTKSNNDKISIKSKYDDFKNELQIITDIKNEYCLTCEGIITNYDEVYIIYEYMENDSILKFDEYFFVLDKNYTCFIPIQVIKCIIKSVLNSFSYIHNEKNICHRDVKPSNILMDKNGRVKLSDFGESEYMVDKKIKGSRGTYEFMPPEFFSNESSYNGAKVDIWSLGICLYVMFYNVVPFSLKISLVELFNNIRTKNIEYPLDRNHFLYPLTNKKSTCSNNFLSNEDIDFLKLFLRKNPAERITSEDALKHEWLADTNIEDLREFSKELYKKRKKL
Chain of Calcium-dependent protein kinase 4 (Plasmodium falciparum (isolate 3D7)) (Q8IBS5 whole entry, looked up): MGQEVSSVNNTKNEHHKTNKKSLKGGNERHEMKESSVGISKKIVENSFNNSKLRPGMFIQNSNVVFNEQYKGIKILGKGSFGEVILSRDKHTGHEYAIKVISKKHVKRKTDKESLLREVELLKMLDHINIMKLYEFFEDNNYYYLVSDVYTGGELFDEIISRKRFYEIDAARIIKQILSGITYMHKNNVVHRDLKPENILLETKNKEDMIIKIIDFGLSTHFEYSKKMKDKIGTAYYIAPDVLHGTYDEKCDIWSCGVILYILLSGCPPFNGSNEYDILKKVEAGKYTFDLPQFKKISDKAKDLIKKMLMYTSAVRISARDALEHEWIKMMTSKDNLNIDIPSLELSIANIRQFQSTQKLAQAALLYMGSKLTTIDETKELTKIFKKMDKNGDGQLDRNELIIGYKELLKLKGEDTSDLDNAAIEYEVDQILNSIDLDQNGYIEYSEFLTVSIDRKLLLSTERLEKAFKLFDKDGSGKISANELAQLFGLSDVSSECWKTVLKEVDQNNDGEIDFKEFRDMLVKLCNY
Chain of Calcium-dependent protein kinase 1 (Plasmodium falciparum (isolate 3D7)) (P62344 whole entry, looked up): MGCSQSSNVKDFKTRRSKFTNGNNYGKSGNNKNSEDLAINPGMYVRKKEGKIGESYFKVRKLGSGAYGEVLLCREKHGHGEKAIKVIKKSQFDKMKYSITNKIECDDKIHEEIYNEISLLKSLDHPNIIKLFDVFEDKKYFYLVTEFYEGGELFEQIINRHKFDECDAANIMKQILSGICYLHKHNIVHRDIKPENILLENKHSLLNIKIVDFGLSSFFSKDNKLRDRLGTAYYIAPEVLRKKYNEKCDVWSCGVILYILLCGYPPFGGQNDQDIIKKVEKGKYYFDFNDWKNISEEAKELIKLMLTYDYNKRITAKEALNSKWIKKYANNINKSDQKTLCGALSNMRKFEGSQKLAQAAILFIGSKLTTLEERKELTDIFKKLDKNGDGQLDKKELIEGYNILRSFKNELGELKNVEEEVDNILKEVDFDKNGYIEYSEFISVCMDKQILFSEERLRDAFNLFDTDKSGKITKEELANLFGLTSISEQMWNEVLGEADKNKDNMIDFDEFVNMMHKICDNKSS

Turning to `O=C(/C=C/c1cccc(C(F)(F)F)c1)NCCCCCN1CCN(C(=O)Nc2ccc(Cl)c(Cl)c2)CC1`, the growth inhibition was -1% in experiment [1] and 89% (active) in experiment [4]. In addition, the inhibition (commonly the relative decrease from the control value, in per cent) in experiment [2] is 29%; in experiment [3], 4%. Besides, the result in experiment [5], in experiment [6], in experiment [7] and in experiment [8] was inactive.

As to `CN(C)CC(=O)Nc1cccc(Nc2nccc(NCC(O)c3ccccc3)n2)c1` (stereo not given), the growth inhibition is 3% in experiment [1] and 102% (active) in experiment [4]. In addition, the inhibition is 30% in experiment [2] and -5% in experiment [3]. Also, the result in experiment [5], in experiment [6], in experiment [7] and in experiment [8] was inactive.

Regarding `CCN(CC)c1nc(Nc2cc(C)ccc2C)nc(Nc2ccccc2O)n1`, the growth inhibition in experiment [1] is 99% (active); in experiment [4] it was 101% (active). The inhibition in experiment [2] was -9%; in experiment [3] it was 2%. Besides, the outcome in experiment [5], in experiment [6], in experiment [7] and in experiment [8] was inactive.

As to `CCc1cccc2c(C#N)cn(CC(=O)Nc3ccc(OC)cc3)c12`, the figures for the growth inhibition in experiment [1] and in experiment [4] were 76% (active) and 97% (active), respectively. The figures for the inhibition in experiment [2] and in experiment [3] were -13% and -3%, respectively. Besides, the outcome in experiment [5], in experiment [6], in experiment [7] and in experiment [8] was inactive.

For `CCS(=O)(=O)c1ccc(-c2cnc3[nH]cc(-c4ccc(N)cc4)c3c2)cc1`, the figures for the growth inhibition in experiment [1] and in experiment [4] were 99% (active) and 92% (active), respectively. For the same compound, the inhibition is 24% in experiment [2] and -5% in experiment [3]. Also, the result in experiment [5], in experiment [6], in experiment [7] and in experiment [8] was inactive.

For the compound `COc1cc(NCCCCCNc2cc(Cl)nc3ccccc23)nc2ccccc12`, the growth inhibition was 54% (active) in experiment [1] and 103% (active) in experiment [4]. Also, the results for the inhibition in experiment [2] and in experiment [3] were 17% and -3%, respectively. Besides, the outcome in experiment [5], in experiment [6], in experiment [7] and in experiment [8] was inactive.

Regarding `CC(C)(C)c1ccc(CNC(=O)c2cc(CNC3CCNCC3)ccc2O)cc1`, the growth inhibition in experiment [1] was 8%; in experiment [4] it was 96% (active). Moreover, the results for the inhibition in experiment [2] and in experiment [3] were 6% and 2%, respectively. Moreover, the outcome in experiment [5], in experiment [6], in experiment [7] and in experiment [8] was inactive.

With `CCCCC([C@@H](Cc1ccc2ccccc2c1)C(=O)N[C@H](C(=O)NC)C(C)(C)C)N(O)C=O` (stereo not given in full), the growth inhibition in experiment [1] is 97% (active); in experiment [4], 100% (active). The inhibition in experiment [2] is -6%; in experiment [3], 5%. For the same compound, the outcome in experiment [5], in experiment [6], in experiment [7] and in experiment [8] was inactive.

For the compound `CCCN(CCC)CCCNc1ccc(C(=O)Nc2ccc(OCC)cc2)cc1[N+](=O)[O-]`, the results for the growth inhibition in experiment [1] and in experiment [4] were 2% and 89% (active), respectively. In addition, the inhibition was 7% in experiment [2] and -4% in experiment [3]. For the same compound, the result in experiment [5], in experiment [6], in experiment [7] and in experiment [8] was inactive.

As to `CC(C)CCN(Cc1cncn1Cc1cccc(Cl)c1)C(=O)c1cncc(-c2ccccc2)c1`, the results for the growth inhibition in experiment [1] and in experiment [4] were -1% and 99% (active), respectively. Also, the inhibition in experiment [2] is 9%; in experiment [3], -2%. The result in experiment [5], in experiment [6], in experiment [7] and in experiment [8] was inactive.

For the compound `O=C(Cc1cccc(O)c1)NCC(Cc1ccc(O)cc1)c1ccccc1` (stereo not given), the growth inhibition in experiment [1] is 97% (active); in experiment [4], 91% (active). For the same compound, the inhibition was -1% in experiment [2] and 3% in experiment [3]. Further, the outcome in experiment [5], in experiment [6], in experiment [7] and in experiment [8] was inactive.

`COCCN1CCC(CNCC(C)(C)c2nc(-c3ccc(Cl)c(O)c3)c(-c3ccncc3)[nH]2)CC1`: the growth inhibition was 2% in experiment [1] and 102% (active) in experiment [4]. For the same compound, the inhibition in experiment [2] was -15%; in experiment [3], -1%. Moreover, the result in experiment [5], in experiment [6], in experiment [7] and in experiment [8] was inactive.

As for `CCCCCC1c2[nH]c3ccccc3c2CCN1C(=O)OCc1ccccc1` (stereo not given), the growth inhibition in experiment [1] was 68% (active); in experiment [4], 93% (active). The inhibition is 3% in experiment [2] and -3% in experiment [3]. The outcome in experiment [5], in experiment [6], in experiment [7] and in experiment [8] was inactive.

Consider `Cc1cccc2[nH]c(-c3ccc(-c4cccc(NC(=O)Nc5ccc(Cl)c(Cl)c5)c4)s3)nc12`, for which the results for the growth inhibition in experiment [1] and in experiment [4] were 36% and 101% (active), respectively. Further, the inhibition in experiment [2] is 46%; in experiment [3] it was -1%. Also, the result in experiment [5], in experiment [6], in experiment [7] and in experiment [8] was inactive.

For the compound `Clc1ccc(OCc2ccccc2)c(-c2nc(-c3nc4ncc(Br)cc4[nH]3)cs2)c1`, the growth inhibition in experiment [1] is 77% (active); in experiment [4], 101% (active). Moreover, the inhibition is -7% in experiment [2] and -2% in experiment [3]. For the same compound, the result in experiment [5], in experiment [6], in experiment [7] and in experiment [8] was inactive.

`COc1cc(F)c2ncc(C#N)c(CCN3CCC(NCc4ccc5c(c4)OCCO5)CC3)c2c1`: the growth inhibition was 59% (active) in experiment [1] and 97% (active) in experiment [4]. The inhibition in experiment [2] was 5%; in experiment [3], -7%. Also, the outcome in experiment [5], in experiment [6], in experiment [7] and in experiment [8] was inactive.

Turning to `C=CCOc1ccc(CNC2CCN(Cc3ccccc3)CC2)cc1Br`, the results for the growth inhibition in experiment [1] and in experiment [4] were 8% and 92% (active), respectively. Also, the figures for the inhibition in experiment [2] and in experiment [3] were 9% and -2%, respectively. In addition, the outcome in experiment [5], in experiment [6], in experiment [7] and in experiment [8] was inactive.

Turning to `C[C@@H]1CN(c2ccc3occ(C(=O)Nc4ccc(-c5ccncc5)c(Cl)c4)c3c2)C[C@H](C)N1C`, the growth inhibition is 96% (active) in experiment [1] and 100% (active) in experiment [4]. Also, the inhibition is 14% in experiment [2] and -4% in experiment [3]. Also, the result in experiment [5], in experiment [6], in experiment [7] and in experiment [8] was inactive.

In the case of `CCc1c(C(=O)NC2CCC(N3CCC(c4ccccc4OC)CC3)CC2)[nH]c2ccc(Br)cc12` (stereo not given), the growth inhibition in experiment [1] was 98% (active); in experiment [4], 101% (active). For the same compound, the inhibition in experiment [2] is 85% (active); in experiment [3] it was -1%. The outcome in experiment [5], in experiment [6], in experiment [7] and in experiment [8] was inactive.

With `CC1(C)N=C(N)N=C(N)N1OCc1ccc2ccccc2c1`, the growth inhibition in experiment [1] was 97% (active); in experiment [4], 94% (active). Also, the inhibition in experiment [2] is 65% (active); in experiment [3], -9%. Further, the outcome in experiment [5], in experiment [6], in experiment [7] and in experiment [8] was inactive.
